Records with an inconclusive call do not appear. Activity calls are given as the source filed them. The call rests on the fitted dose curve; in most records, active means well fitted curve in the direction sought with a large enough effect; inconclusive means small, poorly fitted or top-dose-only effect, or another doubt; inactive means no such curve, though single readings can be large; an effect the other way counts as inactive or inconclusive.
Legend:
[1] = qHTS of pediatric cancer cell lines to identify multiple opportunities for drug repurposing: Confirmatory screen for BT-37 cells (AID 1347117); further: potency means the concentration at half of the fitted maximal effect; nearly all actives have a fitted effect of over 55% in size
Procedure, shortened: (§1)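 Cells (500-1,000/well) in growth media were settled 5 h at 37 degrees C, then given compounds for 48 h. Viability was read as CellTiter-Glo luminescence. Primary runs used MIPE at 11 points (0.78 nM-46 µM) and NPC at 8 points (0.59 nM-46 µM); follow-ups used 11 points.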

[2] = qHTS of pediatric cancer cell lines to identify multiple opportunities for drug repurposing: Confirmatory screen for control Hh wild type fibroblast cells (AID 1347121); further: nearly all actives have a fitted effect of over 70% in size; further: potency means the concentration at half of the fitted maximal effect
Procedure, shortened: as §1

[3] = qHTS of pediatric cancer cell lines to identify multiple opportunities for drug repurposing: Confirmatory screen for U-2 OS cells (AID 1347122); further: potency means the concentration at half of the fitted maximal effect; nearly all actives have a fitted effect of over 65% in size
Procedure, shortened: as §1

[4] = qHTS of pediatric cancer cell lines to identify multiple opportunities for drug repurposing: Confirmatory screen for Rh41 cells (AID 1347123); further: potency means the concentration at half of the fitted maximal effect; nearly all actives have a fitted effect of over 60% in size
Procedure, shortened: as §1

[5] = qHTS of pediatric cancer cell lines to identify multiple opportunities for drug repurposing: Confirmatory screen for Rh18 cells (AID 1347125); further: nearly all actives have a fitted effect of over 55% in size; further: potency means the concentration at half of the fitted maximal effect
Procedure, shortened: as §1

[6] = qHTS of pediatric cancer cell lines to identify multiple opportunities for drug repurposing: Confirmatory screen for Saos-2 cells (AID 1347127); further: nearly all actives have a fitted effect of over 60% in size; further: potency means the concentration at half of the fitted maximal effect
Procedure, shortened: as §1

[7] = qHTS of pediatric cancer cell lines to identify multiple opportunities for drug repurposing: Confirmatory screen for OHS-50 cells (AID 1347128);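 further: compound exposure lasted 48 h at 37 degrees C; nearly all actives have a fitted effect of over 55% in size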; further: potency means the concentration at half of the fitted maximal effect
Procedure, shortened: as §1

[8] = qHTS of pediatric cancer cell lines to identify multiple opportunities for drug repurposing: Confirmatory screen for SK-N-SH cells (AID 1347129);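 further: cells exposed to compound for 48 h before viability read; nearly all actives have a fitted effect of over 60% in size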; further: potency means the concentration at half of the fitted maximal effect
Procedure, shortened: as §1

[9] = test system: Zika virus NS2B-NS3 protease; test: Primary screen GU AMC qHTS for Zika virus inhibitors (AID 1347154); further: nearly all actives have a fitted effect of over 70% in size
Procedure, shortened: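 Unlinked Zika NS2B hydrophilic domain/NS3 protease domain noncovalent complex (25 nM final) in 10 mM Tris-HCl pH 8.0, 0.01% Tween 20, with AMC peptide substrate. Fluorescence (ex 340, em 450 nm) change over 15 min, room temperature; percent inhibition fitted to 4-parameter Hill equation.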

[10] = qHTS of pediatric cancer cell lines to identify multiple opportunities for drug repurposing: Confirmatory screen for SJ-GBM2 cells (AID 1347116); further: nearly all actives have a fitted effect of over 60% in size; further: potency means the concentration at half of the fitted maximal effect
Procedure, shortened: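 Viability measured as metabolically active cells via CellTiter-Glo luminescence following 48 hours of compound exposure, 11-point dilutions in confirmatory testing. 500-1,000 cells/well plated 5 hours before dosing; controls were DMSO and 2.3 µM bortezomib.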

[11] = qHTS of pediatric cancer cell lines to identify multiple opportunities for drug repurposing: Confirmatory screen for TC32 cells (AID 1347118);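 further: potency means the concentration at half of the fitted maximal effect; cells exposed to compound for 48 h before the read; nearly all actives have a fitted effect of over 65% in size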
Procedure, shortened: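 Luminescent CellTiter-Glo read-out of metabolically active TC32 cells after 48 h compound exposure. Primary: MIPE 11-point, 0.78 nM–46 µM; NPC 8-point, 0.59 nM–46 µM. Confirmatory: 11-point dilutions.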

[12] = qHTS of pediatric cancer cell lines to identify multiple opportunities for drug repurposing: Confirmatory screen for RD cells (AID 1347124);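 further: cells exposed to compound for 48 h before viability readout; nearly all actives have a fitted effect of over 65% in size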; further: potency means the concentration at half of the fitted maximal effect
Procedure, shortened: as §1

[13] = qHTS of pediatric cancer cell lines to identify multiple opportunities for drug repurposing: Confirmatory screen for Rh30 cells (AID 1347126); further: potency means the concentration at half of the fitted maximal effect; nearly all actives have a fitted effect of over 55% in size
Procedure, shortened: as §1

[14] = qHTS of pediatric cancer cell lines to identify multiple opportunities for drug repurposing: Confirmatory screen for NB-EBc1 cells (AID 1347115);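 further: cells exposed to compound for 48 h before the viability read; nearly all actives have a fitted effect of over 45% in size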; further: potency means the concentration at half of the fitted maximal effect
Procedure, shortened: as §1

[15] = qHTS of pediatric cancer cell lines to identify multiple opportunities for drug repurposing: Confirmatory screen for MG 63 (6-TG R) cells (AID 1347119)
Procedure, shortened: as §1

## CN(c1ncccc1CNc1nc(Nc2ccc3c(c2)CC(=O)N3)ncc1C(F)(F)F)S(C)(=O)=O
[1]
  Potency: 7.37 µM (active)
[2]
  Potency: inactive
[3]
  Potency: 7.37 µM (active)
[4]
  Potency: 3.69 µM (active)
[5]
  Potency: inactive
[6]
  Potency: 8.27 µM (active)
[7]
  Potency: 5.85 µM (active)
[8]
  Potency: 3.72 µM (active)
[9]
  Potency: inactive

## Cc1nc2cnc3ccc(C#Cc4cccnc4)cc3c2n1-c1ccc(C(C)(C)C#N)cc1
[10]
  Potency: 6.76 µM (active)
[1]
  Potency: 1.51 µM (active)
[11]
  Potency: 0.676 µM (active)
[3]
  Potency: 2.14 µM (active)
[4]
  Potency: 0.851 µM (active)
[12]
  Potency: 12 µM (active)
[5]
  Potency: 1.91 µM (active)
[13]
  Potency: 1.35 µM (active)
[6]
  Potency: 5.37 µM (active)
[7]
  Potency: 3.39 µM (active)
[8]
  Potency: 2.15 µM (active)
[9]
  Potency: inactive

## C=C1C(=CC=C2CCC[C@]3(C)[C@@H]([C@H](C)C=C[C@H](C)C(C)C)CC[C@@H]23)C[C@@H](O)C[C@@H]1O
[14]
  Potency: 4.14 µM (active)
[15]
  Potency: 2.93 µM (active)
[2]
  Potency: inactive
[5]
  Potency: inactive
[6]
  Potency: inactive
[8]
  Potency: inactive
[9]
  Potency: inactive

## CC(C)c1cnn2c(NCc3ccccc3)cc(N[C@@H](CO)[C@H](O)CO)nc12
[1]
  Potency: 0.369 µM (active)
[11]
  Potency: 0.522 µM (active)
[15]
  Potency: 0.827 µM (active)
[2]
  Potency: inactive
[3]
  Potency: 0.465 µM (active)
[4]
  Potency: 0.737 µM (active)
[12]
  Potency: 0.737 µM (active)
[6]
  Potency: 0.585 µM (active)
[7]
  Potency: 0.522 µM (active)
[8]
  Potency: 0.332 µM (active)
[9]
  Potency: inactive

## Cc1cc(Nc2ncnc3ccc(-c4ccc(CNCCS(C)(=O)=O)o4)cc23)ccc1Oc1ccn2ncnc2c1
[10]
  Potency: 0.0657 µM (active)
[1]
  Potency: 16.5 µM (active)
[2]
  Potency: inactive
[4]
  Potency: 2.33 µM (active)
[8]
  Potency: 20.9 µM (active)

## Cc1cc(Nc2cc(NC(=O)c3c(Cl)cccc3Cl)ccn2)nc(N)n1
[10]
  Potency: inactive
[1]
  Potency: 5.22 µM (active)
[11]
  Potency: 0.827 µM (active)
[2]
  Potency: 20.8 µM (active)
[4]
  Potency: 0.269 µM (active)
[12]
  Potency: inactive
[13]
  Potency: 24 µM (active)
[6]
  Potency: 1.31 µM (active)
[7]
  Potency: 0.369 µM (active)
[8]
  Potency: 13.6 µM (active)
[9]
  Potency: inactive

## CN(C)CC(C)(C)CNc1nn2c(-c3ccccc3)nnc2cc1C1CCC1
[14]
  Potency: inactive
[2]
  Potency: inactive
[12]
  Potency: inactive
[5]
  Potency: inactive
[6]
  Potency: inactive
[7]
  Potency: inactive
[8]
  Potency: inactive
[9]
  Potency: inactive

## Cc1ccc(C(=O)Nc2cccc(C(F)(F)F)c2)cc1-c1ccc2nc(NCCN3CCOCC3)ncc2c1
[10]
  Potency: 13.1 µM (active)
[1]
  Potency: 4.14 µM (active)
[3]
  Potency: 4.14 µM (active)
[4]
  Potency: 5.85 µM (active)
[12]
  Potency: 7.37 µM (active)
[5]
  Potency: 7.37 µM (active)
[13]
  Potency: 5.22 µM (active)
[6]
  Potency: 8.27 µM (active)
[7]
  Potency: 8.27 µM (active)
[8]
  Potency: inactive

## CC(C)(C)NC(=O)[C@H]1CN(Cc2cccnc2)CCN1C[C@@H](O)C[C@@H](Cc1ccccc1)C(=O)N[C@H]1c2ccccc2C[C@H]1O
[14]
  Potency: inactive
[15]
  Potency: 23.3 µM (active)
[2]
  Potency: inactive
[3]
  Potency: 23.3 µM (active)
[4]
  Potency: 20.8 µM (active)
[12]
  Potency: inactive
[5]
  Potency: inactive
[13]
  Potency: 18.5 µM (active)
[8]
  Potency: inactive
[9]
  Potency: inactive
